40 sequences from the OligoGym collection can be followed below.
Note: reference of the scale not given here.

In the first test the target is GPR176. The experiment in a line: pooled miR-30 sensor sort-seq; sequence = guide strand. The note with it: shRNA.
Sequence TTTATTGTTTCTGCTCATCTTC had a sensor-assay potency score (higher = more potent) of -0.299. The same measure, in the same setting: next, TAGAGGACTGAGTAGTACCTGT: -0.351.

In turn, TAACACCATGAAGTTTCCGAGC yielded a sensor-assay potency score (higher = more potent) of -1.48. Same read-out and setting: the figure for AAAAATTTGACGACCTTGCAGA is -0.383. On the same count and under the same terms, next, TTGAACACGGTTGTGCGGCAAG: -0.817.

A further test addresses GPR20. The description is as above. Conditions: shRNA.
For the sequence ATGGTGTAGATGACTGAGGGTG, the sensor-assay potency score (higher = more potent) was -1.26.

For TAGACGATGGGGTCCATGCAGC, the sensor-assay potency score (higher = more potent) is -0.856.

In turn, TAGACCACGAGGCTCGTGTGGT registered a sensor-assay potency score (higher = more potent) of -1.11. For TTGATGGTGTAGATGACTGAGG, the sensor-assay potency score (higher = more potent) is -1.03. Same read-out and setting: the figure for TACCAGTAGATCGGTCACCACC is -1.53. Same read-out and setting: next, TAGTACACAGCGAAGCGCGTGG: 0.127. Same read-out and setting: the figure for TGCATGTTGAGGAAGTAACCGA is -0.614; for TTGGAGCTCCTGTGCATGCTGA it is -0.983; for TAGATCGGTCACCACCAGGTTG it is -0.8. Turning to TGGTGTAGATGACTGAGGGTGT, the sensor-assay potency score (higher = more potent) is -0.513. On the same count and under the same terms, the figure for TAGCGGTCCACGCAGATGCAGG is -1.47; for AAACACGCTGATGACCAGCAGG it is -1.04.

The target of a further test is GPR35. Described as above. Conditions: shRNA.
The sequence TAGCAGATGGCGTCCAGGCAGC showed a sensor-assay potency score (higher = more potent) of -1.38. As for TTGGCATCTGAGAGCTTGCTGG, the sensor-assay potency score (higher = more potent) was -1.04. Consider ATGTAGTAGTAGCAGATGGCGT, for which the sensor-assay potency score (higher = more potent) is -1.53. The same measure, in the same setting: the figure for TGGAGTTGAAATTGTGCCGGGT is 0.0323.

TTTGTGGGCCTTAGCACTGGGA gave a sensor-assay potency score (higher = more potent) of -1.13. Still for that read-out and setting: the figure for TTGGCCATGTAGTAGTAGCAGA is -0.948; for TGTAGTAGTAGCAGATGGCGTC it is 0.146; for TAGAAGCCCAGCTTGATCGCTG it is 0.371. Same read-out and setting: next, ATGGAGTTGAAATTGTGCCGGG: -0.394.

In turn, TAGGCGTAGAAGCCCAGCTTGA showed a sensor-assay potency score (higher = more potent) of -1.67. Still for that read-out and setting: the figure for TTGCTGGTTATGTACAGGGCGC is -1.43; for TTTTGTGGGCCTTAGCACTGGG it is -0.0303.

For the next test, the target named is GPR3. The description is as above. The note with it: shRNA.
TTGTCTCTGAATAGTAGGTGAG showed a sensor-assay potency score (higher = more potent) of -1.17. Still for that read-out and setting: the figure for TATATGTGCATATATAATCTTT is -0.621; for TCTGAGTAGAACACTGACCACC it is -0.825; for TAAATAGACACTGTCTTTGTAT it is 0.00652. Same read-out and setting: the figure for TGACTAATCTCTCTGACTCTTT is -0.512; for TAGAGCTGCAGCATGATGCCAA it is -0.00504. On the same count and under the same terms, next, TAGGGATCTGAACAGAACCTTG: -1.54. TTGGAAGAGGAACAGCAGCAGC: the sensor-assay potency score (higher = more potent) is -1.16.

TAGAACTCCAGAACCAGCTGGG displayed a sensor-assay potency score (higher = more potent) of 0.254. Still for that read-out and setting: next, TAGACAGTGAAGGGCAACCAGC: -1.54; TTGTACAGAGAAAGGTAGCGGT: 0.0257.
